Screening results (PubChem BioAssay)
TDP43 rescue: inhibitors of TDP-43 toxicity in yeast. TDP-43 expressing yeast growth rescue, BacTiter-Glo, 24 h. Potency, µM (series often up to 46.1 µM), without a hit: at the highest dose growth rescue (activation), most hits filed as activators. 410,000 compounds, 1.8% hits; further: % of control where 0% means no effect; nearly all actives have a fitted effect of over 50% in size
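Cell-based yeast growth screen: TDP-43 expression induced in galactose, inoculum OD600=0.02 after raffinose pregrowth to mid-log. Read-out BacTiter-Glo luminescence at 24 hr, 30 deg C; inhibition of toxicity seen as signal increase.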
aSyn yeast inh: alpha-synuclein toxicity inhibition in yeast | Yeast expressing alpha-synuclein, growth rescue, BacTiter-Glo, 24 h | Potency, µM (titrated, usually from 46.1 µM), inactives show top-dose growth rescue (activation), actives largely listed as activators | 370,000 compounds, 0.14% hits | AID 652106; further: % of control where 0% means no effect; nearly all actives have a fitted effect of over 65% in size
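Rescue of yeast growth: cells expressing toxic alpha-synuclein, induced in galactose at OD600 0.02, incubated with compound 24 h at 30 C. ATP luminescence quantified growth; inhibitors of toxicity appear as activators.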
FUS suppressor: suppressors of FUS proteinopathy in yeast; S. cerevisiae FUS-expressing, growth rescue, OD600, 24 h; Potency, µM (titrated, usually from 76.6 µM), most hits filed as activators; 390,000 compounds, 0.24% hits; AID 1347120;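 further: plate controls were DMSO vehicle for no effect and reference control for full effect; nearly all actives have a fitted effect of over 55% in size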
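Read-out: OD at 600 nm after 24hr at 30C, reporting rescue of FUS-induced yeast toxicity. Cells at OD 0.005 in galactose (2%) minimal medium; compounds tested in a dilution series; CP55940 titration from 92uM final as control.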
Abeta rescue: A-beta toxicity reversal in yeast; Potency, µM (titrated, usually from 46.1 µM), actives largely listed as activators; AID 1347071; yeast expressing A-beta42, growth rescue, OD600, 48 h; response scale: 0% DMSO, 100% iron-clioquinol control; 410,000 compounds, 0.063% hits; further: nearly all actives have a fitted effect of over 55% in size
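Yeast A-beta toxicity model in growth medium with pinned compounds, 48 h at 30 C; growth read as absorbance at 600 nm. Normalized to FeCl3/clioquinol equimolar mix (positive) and DMSO (negative).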
The depositor's hits bear a star; i = inactive; ? = inconclusive; . = no result given; [ ] = another dose, or the depositor's remark. Sampled rows, rich in hits. Any-hit rate of the full collection: about 2.1%. The call rests on the fitted dose curve; in most records, active means well fitted curve in the direction sought with a large enough effect; inconclusive means small, poorly fitted or top-dose-only effect, or another doubt; inactive means no such curve, though single readings can be large; an effect the other way counts as inactive or inconclusive. Potency means the concentration at half of the fitted maximal effect.

SMILES	TDP43 rescue	aSyn yeast inh	FUS suppressor	Abeta rescue
CNS(=O)(=O)c1cn(CC(=O)Nc2cccc(C(F)(F)F)c2)cc1S(=O)(=O)NC	6.9%	.	i	i
C#CCn1cnc2c(cnn2-c2ccc(F)cc2)c1=O	0.0%	.	i	i
Cc1c(C)n(C)c2ccc(C(=O)N3CCN(c4ccccn4)CC3)cc12	16.9%	5.3%	i	i
COc1ccc2c(c1)C(=O)CC(c1ccc3c(c1)OCCO3)O2 (stereo not drawn)	11.2µM*	-8.5%	i	i
CCOc1ccc(NC(=O)Cn2c(=O)n(-c3ccccc3)c(=O)c3ccc(C(=O)NCc4ccc5c(c4)OCO5)cc32)cc1	8.1%	-3.4%	i	i
O=C(c1ccc(N2C(=O)c3ccccc3C2=O)cc1)N1CCN(S(=O)(=O)c2ccccc2F)CC1	?	3.1%	28.2µM*	i
Cc1ccc(NC(=O)C(=O)NCC(c2cccnc2)N2CCN(Cc3ccccc3)CC2)cc1Cl (stereo not drawn)	4.8%	.	i	i
Cc1cccc(NNC(=S)Nc2ccccc2)c1	26.3%	12.6%	i	i
CCn1cc2nc(SCc3cc(C)ccc3C)n(CCc3ccccc3)c(=O)c2n1	-2.5%	.	i	i
O=C(N[C@H](Cc1ccc(Cl)cc1)C(=O)O)OCC1c2ccccc2-c2ccccc21	-14.1%	0.5%	i	i
O=C(Nc1nnc(-c2ccccc2)o1)c1cc(Cl)sc1Cl	-4.4%	3.16µM*	i	?
O=C(Cc1cc(=O)[nH][nH]1)N/N=C/c1ccccc1C(F)(F)F	.	.	i	.
COc1ccc(N=c2nc(-c3ccccc3)n(-c3ccc(C)cc3)s2)cc1	.	-26.3%	.	.
COc1ccc(N2CCN(C(=O)CCc3c(C)nn(-c4ccc(N5CCCC5)nn4)c3C)CC2)cc1	-2.3%	.	i	i
COc1ccccc1CCNC(=O)Cn1ccc2cc(S(=O)(=O)N3CCCCCC3)ccc21	13.0%	.	i	i
COc1ccc(C(=O)CSc2nc3ccccc3n2CC(=O)NC(C)(C)C)cc1	0.2%	14.1µM*	i	i
O=C(CSc1ccc2c(c1)OCCO2)Nc1ncc(Cl)cc1Cl	?	3.8%	i	i
COc1ccc(/C=C\c2onc(C)c2S(=O)(=O)N2CCC(C(=O)Nc3ccccc3OC)CC2)cc1	-11.6%	.	12.6µM*	i
O=C(Cc1csc2ccccc12)NCc1ccc(F)cc1	12.6µM*	.	i	i
CCOc1ccc(Nc2ncnc3onc(-c4ccc(Cl)cc4)c23)cc1	22.4µM*	.	i	i
O=C(NCc1ccccc1)c1nc(S(=O)(=O)Cc2ccccc2)ncc1Cl	10µM*	21.2%	i	i
N/C(=N\OC(=O)c1ccco1)c1ccc(Br)cc1	14.1µM*	-48.3%	i	i
CC(=O)c1cc(CN2C(=O)c3ccccc3C2=O)cs1	14.1µM*	20.6%	i	i
CCc1ccc(NC(=O)c2cc(S(=O)(=O)N3CCCCCC3)ccc2F)cc1	-2.0%	.	i	i
CCc1ccc(-c2nc3ccc(Br)cc3c(C(=O)O)c2C)s1	35.5µM*	-36.0%	i	i
SMILES	TDP43 rescue	aSyn yeast inh	FUS suppressor	Abeta rescue
CCOC(=O)N1CCN(C(=O)C[C@H]2C[C@@]3(C(=O)OC)C(=C[C@H](COCc4ccccc4)O[C@@H]3C)N(Cc3ccco3)C2=O)CC1	.	.	i	.
CC(=O)c1cccc(NC(=O)C2Cc3c(-c4ccc(Cl)cc4)ccnc3O2)c1 (stereo not drawn)	?	?	39.8µM*	i
Cc1ccc(CCNC(=O)CCS(=O)(=O)c2cc3c(cc2Cl)NC(=O)CO3)cc1	15.5%	-4.2%	i	i
Cc1nn(Cc2ccc(F)cc2)c(C)c1NC(=O)c1cnn2c1NC(c1cccs1)CC2C(F)(F)F (stereo not drawn)	-1.7%	-0.2%	28.2µM*	i
O=CNC1CCCc2c1[nH]c1ccc(Cl)cc21 (stereo not drawn)	14.1µM*	15.5%	.	i
O=c1cc(CSc2ccc([N+](=O)[O-])cc2)nc2sccn12	14.8%[9.22 µM]	15.8µM*	i	i
Cc1cc(SCC(=O)NC(=O)c2cccn2C)nc2ccccc12	20µM*	0.6%	i	?
Cc1c(C(=O)N2CCN(S(=O)(=O)c3ccccc3)CC2)oc2ccccc12	15.8µM*	4.4%	i	i
COC(=O)c1c(-c2ccc(Cl)cc2)noc1N1CCN(c2ccc(OC)cc2)CC1	17.8%[9.22 µM]	.	i	i
O=C(NCCc1ccccc1)c1ccc2c(c1)N(Cc1ccc(Cl)cc1)C(=O)CS2	7.0%	.	?	i
Cc1ccccc1C(=O)OCC(=O)NCC1COc2ccccc2O1 (stereo not drawn)	14.1µM*	14.0%	.	i
N/C(=N\OC(=O)c1ccc(Br)cc1)c1ccccc1	?	-25.0%	i	i
CC(=O)Nc1cc(C(=O)NCc2ccco2)ccc1Sc1ccc(Cl)cc1	0.2%	-1.8%	i	i
CCc1ccc2oc(-c3cc(N=Cc4cccc(OC)c4O)ccc3O)nc2c1	15.8µM*	-0.3%	i	i
COc1cccc(-n2cc(-c3ccc(F)cc3)[nH]c2=S)c1	11.2µM*	0.7%	i	?
CCC(=O)N1c2ccc(S(=O)(=O)N3CCN(c4ccccc4Cl)CC3)cc2CC1C (stereo not drawn)	35.5µM*	8.0%	?	i
O=C(CS(=O)(=O)c1cccc2nsnc12)Nc1ccc(F)cc1	-6.2%	-11.5%	i	i
COc1nc(Nc2cccc(C(F)(F)F)c2)nc(OC)n1	14.1µM*	-9.0%	i	i
COc1ccc2c(c1)CC/C(=C\c1ccc(C)o1)C2=O	17.8µM*	-1.1%	i	i
Cc1ccc(-c2csc3nc[nH]c(=S)c23)cc1C	25.1µM*	?	i	?
COCCN=C1NN=C(c2cc(C)n(CC3CCCO3)c2C)CS1 (stereo not drawn)	-17.8%	-1.0%	35.5µM*	i
CSc1ccc(/C=C/C(=O)c2ccc(O)cc2)cc1	14.1µM*	-11.0%	i	?
CS(=O)(=O)c1ccc(C2=C(c3ccccc3)C(=O)OC2)cc1	23.1%	-6.5%	i	i
O=C(Nc1nc2c(s1)CCCC2)c1ccc(Br)o1	18.8%	-28.2%	i	i
CCOC(=O)C(=CNNc1ccccc1)C(=O)OCC	12.6µM*	?	i	i
N#CCC(=O)N1CC2(CC(c3cccc(NC(=O)COc4ccc(Cl)cc4)c3)=NO2)C[C@@H]1C(N)=O (stereo partly drawn)	1.1%	1.7%	i	i
COc1ccc(Cn2c(=O)c3ccccc3n3c(-c4ccc(C)cc4)nnc23)cc1	-2.1%	.	i	i
COC(=O)c1cc2oc3ccccc3c2n1Cc1ccccn1	12.6µM*	-20.3%	i	i
